Assay results reported in the supplement of paper PMC3334620.
Whole data set: some 33,000 sequences, median “E-score (-0.5 to 0.5)” near -0.054, cut for the highest 2% near 0.35. What follows is part of a selection rich in the highest values, with near analogues and random picks from the rest.

Target: T1, Stb5 (UniProt P38699)
T1 sequence: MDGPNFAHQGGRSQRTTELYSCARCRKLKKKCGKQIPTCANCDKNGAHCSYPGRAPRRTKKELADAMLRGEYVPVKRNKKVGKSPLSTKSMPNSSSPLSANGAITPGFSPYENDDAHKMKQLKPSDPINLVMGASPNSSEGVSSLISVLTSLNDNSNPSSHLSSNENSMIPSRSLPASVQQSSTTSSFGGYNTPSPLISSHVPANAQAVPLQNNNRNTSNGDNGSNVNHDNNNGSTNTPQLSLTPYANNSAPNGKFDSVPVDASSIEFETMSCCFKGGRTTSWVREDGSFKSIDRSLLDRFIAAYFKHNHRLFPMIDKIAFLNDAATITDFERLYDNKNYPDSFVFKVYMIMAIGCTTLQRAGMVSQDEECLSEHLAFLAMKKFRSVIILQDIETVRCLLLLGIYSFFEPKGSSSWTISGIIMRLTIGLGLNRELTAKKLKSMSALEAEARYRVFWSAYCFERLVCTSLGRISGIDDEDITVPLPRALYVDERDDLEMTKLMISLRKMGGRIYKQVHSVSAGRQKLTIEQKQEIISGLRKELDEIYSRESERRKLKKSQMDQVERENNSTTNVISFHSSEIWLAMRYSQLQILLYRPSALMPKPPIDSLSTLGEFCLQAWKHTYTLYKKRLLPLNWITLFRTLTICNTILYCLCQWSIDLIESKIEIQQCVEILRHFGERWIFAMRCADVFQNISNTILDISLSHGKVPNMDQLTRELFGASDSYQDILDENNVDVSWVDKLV
Assay: PBM E-score (8-mer binding enrichment) (E-score (-0.5 to 0.5)); higher = stronger / more preferred TF binding
Details: protein concentration: 200 nM; construct: GST-full length
In short: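 Masliner-normalised scans of fluorescent anti-GST signal were the basis for scoring. That signal came from GST-tagged yeast transcription factors applied at about 100-200 nM to double-stranded universal all-10-mer Agilent arrays on fresh or once-stripped slides. Each ungapped eight-base word, pooled with its reverse complement, received an E-score from the Universal PBM Analysis Suite.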

Sequence | PBM E-score
CCCGCGGG | 0.361
AACATCCC | 0.149
ACACCTCC | 0.0978
CGGAAATC | 0.0555
CTGGGGCC | -0.0638
CTCTTGAC | -0.182
TGTATGAA | 0.0366
AAGAACAT | -0.0596
GACATCCA | -0.0118
GAAGGGGC | -0.11
ACCCCCGG | 0.336
GATCCCGC | 0.232
ACGGTGTA | 0.348
AACCATCG | 0.041
AGTCAAGC | -0.3
ACCGCTAT | 0.33
TACCACGA | -0.267
CGGGGGTA | 0.451
ACCGACCG | 0.346
CTTCGGCA | 0.209
CGCGCCGC | 0.325
ACCGGCGG | 0.403
CCTCTCCG | -0.171
CGGGCTTC | 0.293
AACCGCGG | 0.347

Sequence | PBM E-score
CCGACCGG | 0.382
AAATCCGT | 0.281
AGGGCCGA | 0.354
CTAGCGCC | 0.172
AAACCGTG | -0.0899
CACAAAAG | 0.0345
TGCGGACA | 0.286
CAGTCAAG | -0.338
AGGCGGGG | 0.38
AAAGACCG | 0.448
GACCGGTA | 0.231
AATCTTGG | -0.0505
AACCGCGC | 0.273
AATGACCT | -0.0215
CGCCAGTC | 0.131
CCATCGCG | 0.195
CCCTGGAG | -0.234
CGGATTAA | 0.231
AGCGGTCA | 0.29
AACGCCTT | -0.00961
CTACTACC | 0.216
ACGGTTGA | -0.165
GGAACTAA | 0.373
GGGTCGTA | 0.00669
AGCCCCGG | 0.404

Sequence | PBM E-score
CGAGTTTA | 0.179
CAAGGCCG | 0.236
CAGCAATA | -0.0729
ATCGGGGA | 0.307
ACCGCCGC | 0.383
AACATCCG | 0.359
AATATGCT | 0.00961
AAATCCGA | 0.332
CAGCGCCG | 0.299
CGGGATTC | 0.219
ACGCTCGC | -0.078
GCCGGACA | 0.401
ACTCTGTG | -0.0679
CGTCGGGC | 0.361
GCCGCGGC | 0.331
CACCGCCC | 0.41
ATCGGTGC | 0.324
ATAGCCGC | 0.312
ACTCCGGG | 0.327
CAAGAGAC | -0.146
AAGGTGAT | 0.117
CGACACCA | 0.0464
AGGCGGTC | 0.258
CGGCGACG | 0.194
AACGGCAG | 0.107

Sequence | PBM E-score
ACGTTGTA | -0.0486
ACGGTCAT | 0.368
CGCCGATC | 0.363
ACCAAACG | 0.0282
ACTTCGCT | -0.0885
GCTTTAAC | -0.0801
ACGATCGG | 0.298
GACAGTTA | -0.0979
ATGTCGGA | 0.303
AACCTCCG | 0.408
ATCGGATG | 0.168
TGTCGGAA | 0.26
AGACGCCG | 0.399
CCCACCGA | 0.118
GGATTGAC | -0.0821
GCAAGACC | 0.146
TTCACCAA | -0.0231
CGTGCAAA | -0.0367
TAAAAAGA | 0.046
AAAACACT | 0.0252
ACCCCCCC | -0.295
CGGCACCG | 0.342
GACCGACC | 0.308
CGCTGCCC | -0.0156
GTCGTTAA | -0.0792
